Experimental findings from PubChem BioAssay (NCI) are described below.

Common to all, as to test: NCI-60 one-dose screen, 48 h (100 = growth as untreated, 0 = no growth, -100 = all killed)
The test system of experiment [1] is T-47D breast. The conditions noted are these: 10 µM.
Experiment [2] has as its system BT-549 breast. The settings on record: 10 µM unless noted.
Experiment [3] relates to MDA-MB-435 melanoma. The conditions noted are these: 10 µM unless noted.
The test system of experiment [4] is SW-620 colon. The settings on record: 10 µM unless noted.
Experiment [5] deals with MCF7 breast. The settings on record: 10 µM unless noted.
Experiment [6] relates to HCT-116 colon. The settings on record: 10 µM unless noted.
The test system of experiment [7] is HCC-2998 colon. The conditions noted are these: 10 µM unless noted.
Experiment [8] has as its system KM12 colon. The settings on record: 10 µM unless noted.

The panel holds about 83,000 compounds, 20% with a hit somewhere; the sample as a whole holds those more often.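 The endpoint reported here, percent growth, reads 100 for growth as untreated, 0 for no net growth and -100 for all cells dead.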 A number with no mark means an inactive call. The source made the active and inactive calls. The calls were made as follows: active = growth percent below 10; inactive = the rest.

Turning to `O=S(=O)(Nc1ncccn1)c1ccc(Nc2ccc3nnc(-c4ccncc4)n3n2)cc1`, the growth in experiment [1] was 101%; in experiment [2], 106%; in experiment [3], 108%; in experiment [4], 93%; in experiment [5], 104%; in experiment [6], 108%. The growth in experiment [7] was 111%; in experiment [8], 101%.
As to `COc1cccc(C2C3=C(COC3=O)N(CCO)c3cc4c(cc32)OCO4)c1` (stereo not drawn), the growth in experiment [1] was 49.1%; in experiment [2] it was 37.2%; in experiment [3] it was -40.1% (active); in experiment [4], 22.4%; in experiment [5], 14.6%; in experiment [6] it was 8.72% (active). For the same compound, the values for the growth in experiment [7] and in experiment [8] were 5.59% (active) and 14.3%, respectively.
Consider `Cl.Fc1c[c-]c(-c2ccccn2)c(F)c1.[Pt].c1ccc([PH+](CC[PH+](c2ccccc2)c2ccccc2)c2ccccc2)cc1`, for which the growth in experiment [1] was -65.2% (active); in experiment [2], -69.2% (active); in experiment [3], -91.9% (active); in experiment [4] it was -88.8% (active); in experiment [5], -74.7% (active); in experiment [6], -90.4% (active). For the same compound, the growth is -82.9% (active) in experiment [7] and -89.1% (active) in experiment [8].
For the compound `Cc1cc(Cl)c2c(Cl)ccc(Cl)c2n1`, the growth is 103% in experiment [1]; 100% in experiment [2]; 102% in experiment [3]; 114% in experiment [4]; 99.3% in experiment [5]; 100% in experiment [6]. The growth in experiment [7] is 116%; in experiment [8] it was 108%.
With `COc1ccccc1-n1c(SCc2cc(OC)c(OC)c(OC)c2)nc2ccc(Cl)cc2c1=O`, the growth in experiment [1] is 43.9%; in experiment [2], 39.5%; in experiment [3] it was -34.2% (active); in experiment [4] it was 16.9%; in experiment [5], 15.6%; in experiment [6] it was 21.1%. For the same compound, the growth is 56.9% in experiment [7] and 16.4% in experiment [8].
As for `O=C(Nc1ccc(F)cc1)c1ccc(C(=O)Nc2ccc(F)cc2)cc1`, the growth in experiment [1] is 99.1%; in experiment [2], 112%; in experiment [3] it was 101%; in experiment [4], 109%; in experiment [5], 95.9%; in experiment [6], 96.2%. For the same compound, the figures for the growth in experiment [7] and in experiment [8] were 111% and 108%, respectively.
On to `O=C1C=CC(=O)N1CCCCCCCCCCN1C(=O)C=CC1=O`, for which the growth was 77.9% in experiment [1]; 101% in experiment [2]; 68.6% in experiment [3]; 4.62% (active) in experiment [4]; 82.7% in experiment [5]; 32.9% in experiment [6]. Also, the growth in experiment [7] was 90.7%; in experiment [8] it was 86.2%.
With `CCC(C)[C@H]1O[C@]2(CC[C@@H]1C)C[C@@H]1C[C@@H](C/C=C(\C)[C@@H](OC3C[C@H](OC)C(O[C@H]4C[C@H](OC)[C@@H](O)[C@H](C)O4)[C@H](C)O3)[C@@H](C)/C=C/C=C3\CO[C@@H]4[C@H](O)C(C)=C[C@@H](C(=O)O1)[C@]34O)O2` (stereo partly drawn), the growth in experiment [1] is 18.1%; in experiment [2], -26.3% (active); in experiment [3] it was 3.2% (active); in experiment [4] it was 18.5%; in experiment [5], 6.74% (active); in experiment [6], -89.2% (active). The growth is -82.3% (active) in experiment [7] and -11.8% (active) in experiment [8].
With `Cn1c2c(cc(S(=O)(=O)c3ccccc3)c1=O)CCc1c-2cnn1-c1ccccc1Cl`, the growth in experiment [1] is 68%; in experiment [2], 101%; in experiment [3], 100%; in experiment [4] it was 116%; in experiment [5], 96.2%; in experiment [6], 109%. In addition, the growth was 118% in experiment [7] and 112% in experiment [8].
In the case of `COc1ccc(OC)c2ncccc12`, the growth is 100% in experiment [1]; 97.4% in experiment [2]; 105% in experiment [3]; 99% in experiment [4]; 84.8% in experiment [5]; 100% in experiment [6]. Also, the growth in experiment [7] is 103%; in experiment [8] it was 99.6%.
On to `COc1ccc(S(=O)(=O)c2ccc(C(N)=O)cc2)cc1NC(=O)c1[nH]c(C)c2c1CCCCC2=O`, for which the growth was 34.4% in experiment [1]; 58.6% in experiment [2]; 28.6% in experiment [3]; 68.4% in experiment [4]; 23.1% in experiment [5]; 60% in experiment [6]. The growth was 66% in experiment [7] and 65.4% in experiment [8].
For `CCCCCCCCCCCCCCn1c2ccccc2c2c3c(c4c5cc(OC)ccc5oc4c21)C(=O)NC3=O`, the growth in experiment [1] is 104%; in experiment [2], 101%; in experiment [3], 103%; in experiment [4], 104%; in experiment [5], 102%; in experiment [6], 105%. Besides, the growth in experiment [7] was 107%; in experiment [8], 102%.
Consider `CCCCCCCCCCCCSC1=CC(=O)C=CC1=O`, for which the growth in experiment [1] is 30.6%; in experiment [2], 16.5%; in experiment [3], 102%; in experiment [4], 109%; in experiment [5], 68.9%; in experiment [6], 78.3%. The growth in experiment [7] was 94.3%; in experiment [8], 48.9%.
As to `O=C(O)C[C@H](O)C[C@H](O)/C=C/c1c(C2CC2)nc2ccccc2c1-c1ccc(F)cc1`, the growth was 95.9% in experiment [1]; 75.1% in experiment [2]; 93.9% in experiment [3]; 83.3% in experiment [4]; 96.3% in experiment [5]; 63.3% in experiment [6]. Also, the growth in experiment [7] was 99%; in experiment [8], 102%.
On to `CC(C)(C)[Si](C)(C)OC1[C@@H](O[Si](C)(C)C(C)(C)C)[C@@H](CNC(=O)NC(=O)C(F)(F)F)O[C@H]1n1cnc2c(NC(=O)Nc3ccccc3)ncnc21` (stereo partly drawn), for which the growth is 85.5% in experiment [1]; 96% in experiment [2]; -4.83% (active) in experiment [3]; 71.2% in experiment [4]; 48.3% in experiment [5]; 57.2% in experiment [6]. In addition, the growth in experiment [7] is 79.3%; in experiment [8], 24%.
For `Cc1cccc2c(=O)c3c(sc12)c(NCCNCCO)nc1ccccc13`, the growth in experiment [1] is 44.8%; in experiment [2] it was 78.4%; in experiment [3] it was 7.39% (active); in experiment [4], -67% (active); in experiment [5], -69% (active); in experiment [6], -70.6% (active). In addition, the growth is -24.9% (active) in experiment [7] and 5.93% (active) in experiment [8].
